# An excerpt weighted towards active compounds, which were near 2.4% of everything screened.
# DTT redox prof – compounds producing H2O2 with reducing agent – biochemical, NIH compound library profiling, artefact control for MLSCN library redox annotation, primary screen; DTT-dependent redox cycling H2O2, phenol red/HRP absorbance; 100% = 100 µM peroxide control, 0% = buffer; activation, % at 10 µM; 200,000 tested, 0.03% active;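 active = activation of at least 50% relative to the plate's high and low controls in the primary single-dose screen; inactive = activation below 50%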;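 note: compound incubated with DTT at 0.8 mM final as the reducing agent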
# zVAD death inh – blocks zVAD induced death of L929 cells; L929 zVAD necroptosis rescue, ATP luminescence, 24 h; with zVAD 60 µM; viability rescue, % at 10 µM; 220,000 tested, 0.38% active; AID 1377;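 active = activation, scaled between plate controls, above about 75%, limit read from the data; inactive = activation under that limit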;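 note: 0% = zVAD with DMSO and 100% = DMSO alone without zVAD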
# PERK inhibitor – human PERK inhibition, primary cell-based screen; 220,000 tested, 0.17% active; inhibition, % at 5.6 µM; AID 1416; CHO PERK-DD fusion, SEAP luminescence translation reporter;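 active = inhibition above the mean inhibition of all tested compounds plus 3 SD, set separately per screening campaign, cut at about 2.9% in these data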;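 note: PERK kinase domain activated by AP20187 dimerizer at 100 nM; 0% = DMSO with dimerizer and 100% = rapamycin at 8.4 µM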
# WT yeast gro inh – growth inhibition of WT yeast, mitochondrial fusion screen; inhibition, % at 10 µM; AID 1362; mitochondrial fusion phenotypic screen, WT strain; 190,000 tested, 2.1% active; in the data active = inhibition above about 58%; tested in S. cerevisiae
# TNF necrop inh – inhibitors of TNF-alpha induced necroptosis in Jurkat FADD-/- cells. 220,000 tested, 0.068% active. Jurkat FADD-/- TNF necroptosis rescue, ATP luminescence, 24 h; 0 = TNF only, 100 = no-TNF cells. activation (protection from cell death), % at 10 µM;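 active = activation, meaning protection from cell death, of at least 50% relative to plate controls; inactive = activation below 50%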;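 note: necroptosis triggered by 40 ng/mL TNF-alpha added together with compound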
# PKD1 inh – PKD1 (human) kinase inhibition. Q15139. PKD1 kinase fluorescence polarization assay. inhibition, % (concentration not given with the values). 200,000 tested, 0.056% active. AID 797; in the data active = inhibition above about 50%
# Target sequence (Q15139 whole entry, looked up): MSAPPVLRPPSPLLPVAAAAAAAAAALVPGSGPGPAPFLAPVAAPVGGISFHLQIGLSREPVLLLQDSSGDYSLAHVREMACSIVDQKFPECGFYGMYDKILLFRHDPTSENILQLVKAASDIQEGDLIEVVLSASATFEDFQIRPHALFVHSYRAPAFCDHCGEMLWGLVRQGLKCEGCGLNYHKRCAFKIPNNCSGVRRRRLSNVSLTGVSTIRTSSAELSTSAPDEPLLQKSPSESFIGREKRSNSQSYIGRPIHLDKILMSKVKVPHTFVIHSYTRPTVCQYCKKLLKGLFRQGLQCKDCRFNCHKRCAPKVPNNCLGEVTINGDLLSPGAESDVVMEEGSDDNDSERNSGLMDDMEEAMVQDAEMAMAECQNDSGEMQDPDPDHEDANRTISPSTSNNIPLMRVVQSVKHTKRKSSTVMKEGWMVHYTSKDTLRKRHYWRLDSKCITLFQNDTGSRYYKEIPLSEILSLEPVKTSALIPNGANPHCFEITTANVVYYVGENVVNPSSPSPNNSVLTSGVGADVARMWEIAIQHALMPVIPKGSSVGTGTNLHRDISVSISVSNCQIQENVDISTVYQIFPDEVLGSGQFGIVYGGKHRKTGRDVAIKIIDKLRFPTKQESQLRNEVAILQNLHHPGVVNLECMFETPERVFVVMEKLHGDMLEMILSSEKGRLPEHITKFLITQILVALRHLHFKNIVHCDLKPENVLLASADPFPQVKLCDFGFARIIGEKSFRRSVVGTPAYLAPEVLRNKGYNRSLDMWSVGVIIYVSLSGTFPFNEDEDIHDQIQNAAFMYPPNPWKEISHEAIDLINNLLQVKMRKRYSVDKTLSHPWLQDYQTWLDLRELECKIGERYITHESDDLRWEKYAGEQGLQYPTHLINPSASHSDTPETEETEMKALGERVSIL
# * = called active by the depositor; . = no result shown.
SMILES,DTT redox prof,zVAD death inh,PERK inhibitor,WT yeast gro inh,TNF necrop inh,PKD1 inh
Cc1nccn1CC(=O)N/N=C/c1cccc(O)c1,0,0,0,-6,1,-4
CC1CC(=O)Nc2ccccc2N1S(=O)(=O)c1cccc(Cl)c1 (stereo not drawn),-1,1,0,-2,1,-1
CSc1ccccc1NC(=S)N/N=C/c1cccn1Cc1ccc(F)cc1,-2,-1,1,65*,-1,11
CCCCn1c(-c2csc(CC)c2)n[nH]c1=S,0,0,1,67*,0,-20
O=C(Nc1ccc(S(=O)(=O)N2CCN(Cc3ccccc3)CC2)cc1)c1cnccn1,2,0,0,60*,-7,-5
Cc1cc(C)n(CCc2nc(-c3ccc(C(C)(C)C)cc3)cs2)n1,0,1,0,75*,2,2
N#CC(C#N)=C1C=CC=CN1/C(=C\c1ccco1)C(=O)c1ccc(Br)cc1,0,-2,-1,71*,62*,-14
COc1ccccc1NS(=O)(=O)c1cccc(C(=O)NCc2ccco2)c1,0,3,0,8,1,10
Cc1cccc2c1NC1(CCCC1)CC2C (stereo not drawn),.,-1,1,.,0,.
COc1ccc2nc(NC(=O)CN(c3ccc(C)cc3)S(=O)(=O)c3c(C)nn(C)c3C)sc2c1,0,7,-1,69*,2,8
CCOc1ccc(NC(=O)CC2CC(C)(C)OC2=O)cc1 (stereo not drawn),0,3,1,-14,2,-5
CN1N=C(C(F)(F)F)CC1=O,-1,1,0,2,1,-1
Cc1ccccc1-n1c(C)cc(/C=N/Nc2ccc([N+](=O)[O-])cn2)c1C,1,0,0,-3,0,-6
Cc1ccc(OCC(=O)Nc2ccc([N+](=O)[O-])cc2)cc1,0,1,0,-2,5,-7
COc1ccc(-c2nnc(NC(=O)c3ccccc3C)o2)cc1,.,0,.,64*,1,.
O=C(N1CCCCC1)N1CCN(C(c2ccccc2)c2ccccc2)CC1,1,0,-1,41,-1,0
O=c1[nH]c(N2CCCCC2)nc2ncn(Cc3ccccc3)c12,.,0,0,.,3,.
COC(=O)c1cccc(NC(=S)Nc2ccccc2Cl)c1,.,1,1,.,1,.
COc1ccc(CNC(=O)CSc2ncn[nH]2)cc1,2,0,1,-6,-2,-2
CN(C)CC(c1ccccc1)c1ccccc1,.,0,4.3*,.,4,.
CCC(C)C(NC(=O)OC(C)(C)C)C(=O)NC(C(=O)NC(C)C(N)=O)C(C)C (stereo not drawn),0,16,0,-4,-1,-5
COc1ccc(CCNC(=O)C(=O)Nc2nccs2)cc1OC,-5,0,-1,-10,-2,3
CCN(CC)C(=O)COc1ccc2oc(-c3ccco3)cc(=O)c2c1,-2,0,0,-15,2,-5
Clc1ccc(-c2nnc(-c3ccco3)nc2N2CCCCC2)cc1,0,1,0,66*,1,2
Fc1ccc(CO/N=C/C2=C(Cl)c3ccccc3CC2)cc1,0,0,-1,58*,0,-5
SMILES,DTT redox prof,zVAD death inh,PERK inhibitor,WT yeast gro inh,TNF necrop inh,PKD1 inh
COCCN(C(=S)Nc1ccc(C(C)C)cc1)C(C)c1cccs1 (stereo not drawn),4,0,1,63*,3,-5
COc1ccccc1NC(=O)OCC#CCOC(=O)Nc1ccccc1OC,.,0,0,.,2,.
Cc1ccc(C)c(NC(=O)c2ccccc2C(=O)c2ccccc2)c1,-1,-1,0,63*,-1,-1
CCn1c(CNC(=O)c2cccs2)n[nH]c1=S,0,0,1,-8,1,-8
Cc1[nH]n(C2=NCCS2)c(=O)c1N=Nc1cccc(C(F)(F)F)c1,0,3,1,84*,-9,8
C[C@H]1CC[C@H]2C(=O)N3[C@H](c4cccc(N5CCCC5=O)c4)[C@@H](C)CC[C@H]3C(=O)N2[C@@H]1c1cccc(N2CCCC2=O)c1,0,-1,0,-6,-5,1
O=C1NN=C(c2ccc(Cl)cc2)CC1c1cccc(Br)c1 (stereo not drawn),-1,4,1,77*,1,-5
Cn1cc(CN2C[C@H]3CC[C@H]2C3)c(-c2ccccc2F)n1,0,0,0,-6,1,-1
S=C(NCCc1ccccc1)N/N=C/c1ccccc1Cl,0,1,1,64*,2,5
O=C(CN1CCN(c2ccccn2)CC1)N1c2ccccc2Sc2ccc(C(F)(F)F)cc21,1,0,0,66*,-4,7
COc1ccc(C(=O)NCC(=O)N/N=C/c2cccc(OC(=O)c3ccco3)c2)cc1OC,0,0,0,2,-2,-5
Cc1coc2c1C(=O)C(=O)c1c-2ccc2c1CCCC2(C)C,0,4,1,73*,-4,10
O=C(COC(=O)c1ccncc1)Nc1cc(Cl)c(Cl)cc1Cl,1,0,0,71*,-1,-4
Nc1nc(C(F)(F)F)c(Br)c(=O)n1N,6,0,0,12,-1,4
CCNC(=S)N(CCc1c(C)[nH]c2ccc(Cl)cc12)Cc1ccco1,-3,1,0,78*,1,-6
CN(C)/C=C(/C#N)C(=O)c1cccc(Oc2ccc(C(C)(C)C)cc2)c1,0,0,0,65*,-1,-4
O=C(Cn1nc(-c2ccccc2)ccc1=O)Nc1ccc(N2CCN(C(=O)c3cccs3)CC2)cc1,0,-1,-1,14,3,3
CCOc1ccc(NC(=S)Nc2ccc(OCc3ccccc3)cc2)cc1,1,0,1,-1,0,2
CC(C)OCCCNC(=O)CN1C(=O)/C(=C/c2ccccc2)Sc2ccccc21,-1,2,-1,7,2,5
O=C(NC1CC2CCCC(C1)N2C(=O)Nc1ccc(Cl)c(C(F)(F)F)c1)C1CC1 (stereo not drawn),1,1,0,-20,0,-3
O=C(O)c1nn2cc(CCO)cnc2c1Cl,0,3,0,-14,0,-1
Fc1ccc(NC(=S)Nc2ccccc2OC(F)F)cc1Cl,0,1,1,62*,2,-1
CCC1Oc2ccc(C)cc2N(CC(=O)NCCC2=CCCCC2)C1=O (stereo not drawn),-1,0,-1,7,1,-13
Cc1ccc(C(c2nnnn2CCc2ccccc2)N2CCC(C)CC2)cc1 (stereo not drawn),1,0,0,74*,0,-6
Cc1ccc(OCc2nnc(SCC(=O)c3ccccc3)n2-c2ccccc2)cc1,1,0,0,56,1,4
CCn1c(NC(=O)c2ccc(F)cc2)c2ccccc2nc1=O,2,0,0,58*,-10,6
CNC(=O)CS(=O)CC(=O)Nc1cc(OCCOC)c(Cl)cc1Cl (stereo not drawn),-1,2,0,11,0,2

# Compound activity: PubChem, several laboratories
